From PubChem BioAssay (Tox21)
Records with an inconclusive call do not appear. The source made the active and inactive calls. Unless noted, calls follow the shape of the dose curve; as a rule, active = well fitted curve in the direction sought with a large enough effect in the repeat runs; inconclusive = weak or mixed curves; inactive = no such curve, though single readings can be large; an effect the other way counts as inactive or inconclusive.

Assays:
[1] = qHTS assay to identify small molecule agonists of the estrogen receptor beta (ER-beta) signaling pathway - cell viability counter screen (AID 1259380); also: nearly all actives have a fitted effect of over 30% in size; also: potency is read from the fitted curve at half-maximal effect
Outline: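 Cells used were ER-beta-UAS-bla HEK293T in medium with 2% charcoal-stripped FBS. They were treated for 16 hr at 37C. Viability came from CellTiter-Glo luminescence.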

[2] = target: Estrogen receptor (Homo sapiens) (UniProt P03372); test: qHTS assay to identify small molecule agonists of the estrogen receptor alpha (ER-alpha) signaling pathway in the presence of an antagonist (AID 1259383; calls by dose curve; also: top concentration of the series differs between compounds; nearly all actives have a fitted effect of over 15% in size)
Outline: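 Using VM7Luc4E2 cells seeded 24hr before treatment, antagonist ICI-182,780 (10.0nM final) was added, followed by compounds at 15 concentrations. Plates incubated 22hr; ONE-Glo luminescence quantified reporter activity.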

[3] = qHTS assay to identify small molecule agonists or antagonists of the thyroid stimulating hormone receptor (TSHR) signaling pathway - wild type cell line counter screen (AID 1259384; calls by dose curve)
Outline: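 Wild-type HEK293 cells were plated 18 h at 37 C/5% CO2, pin-dosed with compound plus Ro20-1724 medium, held 30 min at room temperature, then given cAMP-d2 and anti-cAMP-cryptate; fluorescence was read after 1 h. Fifteen concentrations, triplicate.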

[4] = target: Thyrotropin receptor (Homo sapiens) (UniProt P16473); test: qHTS assay to identify small molecule antagonists of the thyroid stimulating hormone receptor (TSHR) signaling pathway (AID 1259385; calls by dose curve; also: nearly all actives have a fitted effect of over 20% in size; also: potency is read from the fitted curve at half-maximal effect)
Outline: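 TSHR-HEK293 cells were plated and held 18 h at 37C/5% CO2, then given compound plus Ro20-1724 and stimulated with TSH at 1.5 ng/mL final. After 30 min at room temperature, cAMP was detected with cAMP-d2/anti-cAMP-cryptate (1 h) by fluorescence.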

[5] = qHTS assay to identify small molecule agonists of the estrogen receptor alpha (ER-alpha) signaling pathway in the presence of an antagonist - cell viability counter screen (AID 1259386);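 also: cells exposed to compounds for 22 h at 37 °C before the viability read; nearly all actives have a fitted effect of over 30% in size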; also: potency is read from the fitted curve at half-maximal effect
Outline: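 ICI-182,780 at 10.0nM final accompanies the compound titration (15 concentrations, 22hr, 37C) on VM7Luc4E2 cells. The CellTiter-Fluor fluorescence readout runs in the same wells as the luciferase assay.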

[6] = target: Progesterone receptor (Homo sapiens) (UniProt P06401); test: qHTS assay to identify small molecule agonists of the progesterone receptor (PR) signaling pathway (AID 1346784; calls by dose curve; also: nearly all actives have a fitted effect of over 30% in size)
Outline: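 Beta-lactamase reporter read-out: after 16 hr compound treatment at 37C and a further 2 hr at room temperature with LiveBLAzer B/G FRET substrate, fluorescence was measured in PR-UAS-bla HEK 293T cells grown in 2% charcoal-stripped serum.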

[7] = qHTS assay to identify small molecule antagonists of the progesterone receptor (PR) signaling pathway - cell viability counter screen (AID 1346798); also: nearly all actives have a fitted effect of over 50% in size; also: potency is read from the fitted curve at half-maximal effect
Outline: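 HEK293T PR-UAS-bla, 2% charcoal-stripped FBS; 4 hr pre-plate; cpd + R5020, 16 h 37C; LiveBLAzer read first; then CellTiter-Glo 30 min RT, luminescence.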

[8] = qHTS assay to identify small molecule agonists of the progesterone receptor (PR) signaling pathway - cell viability counter screen (AID 1346799; calls by dose curve; also: nearly all actives have a fitted effect of over 45% in size; also: potency is read from the fitted curve at half-maximal effect)
Outline: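 Luminescence from CellTiter-Glo, added after the beta-lactamase FRET read in the same wells, gave cytotoxicity in PR-UAS-bla HEK293T cells treated with compounds for 16 hr at 37C.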

[9] = qHTS assay to identify small molecule antagonists of the TGF-beta/Smad signaling pathway - cell viability counter screen (AID 1346824); also: nearly all actives have a fitted effect of over 50% in size; also: potency is read from the fitted curve at half-maximal effect
Outline: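 SBE-bla HEK 293T cells were plated overnight at 37 C, then given compounds in DMSO plus TGF-beta1 (added as 0.25 ng/mL solution) for 5 hr. After the bla read, CellTiter-Glo was added to the same wells and luminescence read after 30 min at room temperature.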

[10] = qHTS assay to identify small molecule agonists of the TGF-beta/Smad signaling pathway - cell viability counter screen (AID 1346829); also: nearly all actives have a fitted effect of over 45% in size; also: potency is read from the fitted curve at half-maximal effect
Outline: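 Same-well cytotoxicity: CellTiter-Glo added after the 2 hr room-temperature beta-lactamase substrate step, luminescence measured 30 min later; cells had 5 hr of compound at 37 C.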

[11] = qHTS assay to identify small molecule agonists of the TGF-beta/Smad signaling pathway (AID 1346859; active = well fitted activation curve with a large enough effect in the signal ratio in the repeat runs, not every such curve was filed as active; the % refers to the signal ratio; also: series mostly up to about 77 µM)
Outline: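 SBE-bla HEK 293T, 4,000 cells/well, plated o/n; cpd in DMSO, 5 hr, 37 C/5% CO2; B/G FRET substrate 2 hr RT; ex 405, em 460/530 nm.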

[12] = target: Thyrotropin-releasing hormone receptor (Homo sapiens) (UniProt P34981); test: qHTS assay to identify small molecule antagonists of the thyrotropin-releasing hormone receptor (TRHR) signaling pathway (AID 1346877; active = well fitted inhibition curve with a large enough effect in the repeat runs, not every such curve was filed as active; also: series mostly up to about 51 µM)
Outline: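 Screening used HEK293 cells engineered with TRHR, with a brief 5 min room-temperature compound exposure preceding addition of TRH to 1 nM. The read-out was kinetic calcium-dye fluorescence, concentration-response from 15 doses in triplicate.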

[13] = target: Thyrotropin-releasing hormone receptor (Homo sapiens) (UniProt P34981); test: qHTS assay to identify small molecule agonists of the thyrotropin-releasing hormone receptor (TRHR) signaling pathway (AID 1346891; calls by dose curve; also: series mostly up to about 58 µM)
Outline: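 Intracellular calcium rise, read as fluorescence every second for 3 min, served as the agonist signal in dye-loaded HEK293 cells expressing TRHR; each compound ran at 15 concentrations in triplicate.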

[14] = Caspase-3/7 induction in CHO-K1 cells by small molecules, qHTS cell viability counter screen (AID 1346979); also: nearly all actives have a fitted effect of over 35% in size; also: potency is read from the fitted curve at half-maximal effect
Outline: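 Cells (CHO-K1, wild type) are plated at 1,500 per well and incubated 5hr. Test compounds in DMSO are then pinned in, followed by 16hr at 37C and 5% CO2. Viability is read by CellTiter-Fluor fluorescence after 1hr.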

[15] = Caspase-3/7 induction in CHO-K1 cells by small molecules, qHTS assay (AID 1346980); also: nearly all actives have a fitted effect of over 15% in size; also: potency is read from the fitted curve at half-maximal effect
Outline: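 Wild-type cells were seeded at 1,500 per well and settled 5 hr at 37 C, 5% CO2, then exposed to DMSO-dissolved compounds for 17 hr. Caspase-Glo 3/7 reagent was added, and luminescence was read after 30min at room temperature.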

[16] = Human pregnane X receptor (PXR) small molecule agonists, qHTS cell viability counter screen (AID 1346977); also: nearly all actives have a fitted effect of over 50% in size; also: potency is read from the fitted curve at half-maximal effect
Outline: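 PXR-Luc HepG2, 2,000 cells/well, 5% charcoal-stripped FBS; 5hr settle; cpd 24hr, 37C/5% CO2; CellTiter-Fluor at 23hr, read 1hr later (fluorescence).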

[17] = Caspase-3/7 induction in HepG2 cells by small molecules, qHTS assay (AID 1346978); also: nearly all actives have a fitted effect of over 15% in size; also: potency is read from the fitted curve at half-maximal effect
Outline: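 Wild-type HepG2 cells (2,000/well) were settled 5 h at 37 C, 5% CO2, then exposed to compounds in DMSO for 17 h. Caspase-3/7 activity was read by luminescence 30 min after adding Caspase-Glo 3/7 reagent at room temperature.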

[18] = qHTS assay to identify small molecule antagonists of the estrogen receptor beta (ER-beta) signaling pathway - cell viability counter screen (AID 1259382); also: nearly all actives have a fitted effect of over 55% in size; also: potency is read from the fitted curve at half-maximal effect
Outline: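 Agonist-stimulated (1nM E2) ER-beta-UAS-bla HEK293T cells are incubated with library compounds for 16 hr at 37C. Cell viability is then assessed in the reporter-assay wells by adding CellTiter-Glo and reading luminescence after 30 min.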

[19] = target: Progesterone receptor (Homo sapiens) (UniProt P06401); test: qHTS assay to identify small molecule antagonists of the progesterone receptor (PR) signaling pathway (AID 1346795; active = well fitted inhibition curve with a large enough effect in the signal ratio in the repeat runs, not every such curve was filed as active; the % refers to the signal ratio; also: potency is read from the fitted curve at half-maximal effect)
Outline: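 Read-out is fluorescence from the LiveBLAzer B/G FRET substrate, cleaved by a UAS-controlled beta-lactamase in PR-UAS-bla HEK293T cells after 16 hr exposure to compound plus 1 nM promegestone (final), followed by 2 hr at room temperature.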

Measured: Potency

Sequence of Estrogen receptor (Homo sapiens) (P03372 whole entry, looked up): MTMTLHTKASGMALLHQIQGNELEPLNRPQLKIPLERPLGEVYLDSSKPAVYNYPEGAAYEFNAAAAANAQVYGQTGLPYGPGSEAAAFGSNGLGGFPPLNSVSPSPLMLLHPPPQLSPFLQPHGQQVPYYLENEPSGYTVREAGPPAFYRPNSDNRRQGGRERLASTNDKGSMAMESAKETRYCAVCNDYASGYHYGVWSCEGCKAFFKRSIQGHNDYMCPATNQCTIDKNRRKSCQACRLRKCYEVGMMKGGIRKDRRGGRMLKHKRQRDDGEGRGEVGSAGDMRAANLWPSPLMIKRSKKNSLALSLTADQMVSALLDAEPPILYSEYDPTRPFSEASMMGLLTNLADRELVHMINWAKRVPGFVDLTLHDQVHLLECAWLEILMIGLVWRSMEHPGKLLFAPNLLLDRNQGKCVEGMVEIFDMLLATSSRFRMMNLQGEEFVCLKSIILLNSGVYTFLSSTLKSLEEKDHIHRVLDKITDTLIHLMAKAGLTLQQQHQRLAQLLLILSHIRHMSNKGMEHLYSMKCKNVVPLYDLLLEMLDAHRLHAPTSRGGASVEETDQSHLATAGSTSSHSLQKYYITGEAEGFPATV
Sequence of Progesterone receptor (Homo sapiens) (P06401 whole entry, looked up): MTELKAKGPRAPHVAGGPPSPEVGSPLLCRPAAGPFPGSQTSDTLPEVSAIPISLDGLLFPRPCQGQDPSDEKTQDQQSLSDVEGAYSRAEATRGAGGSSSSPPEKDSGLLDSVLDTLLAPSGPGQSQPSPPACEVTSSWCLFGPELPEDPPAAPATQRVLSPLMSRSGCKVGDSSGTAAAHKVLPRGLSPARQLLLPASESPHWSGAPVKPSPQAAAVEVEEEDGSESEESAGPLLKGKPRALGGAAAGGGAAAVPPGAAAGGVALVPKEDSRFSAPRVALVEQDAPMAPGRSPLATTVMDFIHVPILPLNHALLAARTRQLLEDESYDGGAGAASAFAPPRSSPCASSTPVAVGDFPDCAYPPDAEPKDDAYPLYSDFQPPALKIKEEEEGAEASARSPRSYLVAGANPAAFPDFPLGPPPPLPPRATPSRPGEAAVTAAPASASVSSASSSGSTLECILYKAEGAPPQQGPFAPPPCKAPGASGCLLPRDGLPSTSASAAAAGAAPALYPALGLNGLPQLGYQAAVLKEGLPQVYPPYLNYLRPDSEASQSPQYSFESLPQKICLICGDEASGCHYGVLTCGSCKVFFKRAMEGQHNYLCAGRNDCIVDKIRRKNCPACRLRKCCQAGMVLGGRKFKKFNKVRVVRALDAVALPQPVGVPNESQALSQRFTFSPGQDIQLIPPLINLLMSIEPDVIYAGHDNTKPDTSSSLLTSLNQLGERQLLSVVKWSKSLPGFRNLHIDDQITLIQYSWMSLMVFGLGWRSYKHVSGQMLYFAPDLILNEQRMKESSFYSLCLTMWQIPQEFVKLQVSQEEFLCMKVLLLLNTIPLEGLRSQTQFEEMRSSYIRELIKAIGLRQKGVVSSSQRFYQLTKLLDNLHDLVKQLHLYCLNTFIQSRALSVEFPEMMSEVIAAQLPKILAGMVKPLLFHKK
Sequence of Thyrotropin receptor (Homo sapiens) (P16473 whole entry, looked up): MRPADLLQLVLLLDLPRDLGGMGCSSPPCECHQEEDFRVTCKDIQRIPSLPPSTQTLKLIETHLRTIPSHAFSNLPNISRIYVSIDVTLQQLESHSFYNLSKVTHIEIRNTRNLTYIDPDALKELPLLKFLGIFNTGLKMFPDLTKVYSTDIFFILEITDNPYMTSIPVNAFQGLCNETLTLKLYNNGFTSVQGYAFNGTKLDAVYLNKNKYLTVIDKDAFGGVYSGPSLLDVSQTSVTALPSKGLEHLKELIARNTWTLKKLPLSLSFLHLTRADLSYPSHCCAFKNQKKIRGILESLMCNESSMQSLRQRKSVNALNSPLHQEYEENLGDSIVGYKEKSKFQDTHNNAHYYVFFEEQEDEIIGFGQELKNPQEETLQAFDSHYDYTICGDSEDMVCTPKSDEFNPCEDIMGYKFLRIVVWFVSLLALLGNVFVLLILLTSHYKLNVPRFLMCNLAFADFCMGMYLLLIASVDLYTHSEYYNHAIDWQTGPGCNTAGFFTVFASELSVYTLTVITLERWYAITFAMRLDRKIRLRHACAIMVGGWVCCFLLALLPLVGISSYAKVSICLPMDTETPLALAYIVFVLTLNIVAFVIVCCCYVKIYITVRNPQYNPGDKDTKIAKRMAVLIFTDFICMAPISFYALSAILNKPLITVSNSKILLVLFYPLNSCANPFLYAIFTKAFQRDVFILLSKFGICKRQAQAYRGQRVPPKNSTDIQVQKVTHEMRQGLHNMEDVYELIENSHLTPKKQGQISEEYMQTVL
Sequence of Thyrotropin-releasing hormone receptor (Homo sapiens) (P34981 whole entry, looked up): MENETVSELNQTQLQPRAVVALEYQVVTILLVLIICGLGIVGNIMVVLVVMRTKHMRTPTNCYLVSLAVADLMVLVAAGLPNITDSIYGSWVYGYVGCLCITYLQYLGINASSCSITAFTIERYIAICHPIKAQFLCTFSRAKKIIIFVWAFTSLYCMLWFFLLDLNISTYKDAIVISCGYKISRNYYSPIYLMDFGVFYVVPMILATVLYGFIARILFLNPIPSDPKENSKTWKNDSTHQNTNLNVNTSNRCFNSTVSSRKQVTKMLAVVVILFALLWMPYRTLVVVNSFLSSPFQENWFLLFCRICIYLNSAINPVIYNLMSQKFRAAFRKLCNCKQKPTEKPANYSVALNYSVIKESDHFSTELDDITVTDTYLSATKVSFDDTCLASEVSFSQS

CCCCC/C=C\C=C\C(=O)OCC
active: [1] 50.6 µM | [14] 63.7 µM
not listed: [16] | [17] | [18] | [19]
inactive: all other assays above

Nc1c(Br)cc([N+](=O)[O-])cc1Br
not listed: [3] | [4] | [12] | [13] | [18] | [19]
inactive: all other assays above

O=[N+]([O-])c1ccc(O)c2ncccc12
inactive: [3] | [4] | [6] | [8] | [9] | [10] | [11] | [17]
active: [1] 0.944 µM | [5] 11.9 µM | [7] 0.531 µM | [14] 8.41 µM | [15] 5.96 µM

O=C(Nc1ccc([N+](=O)[O-])cc1)Nc1ccc([N+](=O)[O-])cc1 (tested in a mixture with another compound)
active: [1] 0.596 µM | [7] 1.19 µM
not listed: [2] | [14] | [18] | [19]
inactive: all other assays above

O=C1OC(=O)c2cc(-c3ccc4c(c3)C(=O)OC4=O)ccc21
not listed: [2] | [5] | [8] | [12] | [16]
inactive: all other assays above

[Cl][Dy]([Cl])[Cl]
not listed: [2] | [5] | [7] | [10] | [19]
inactive: all other assays above

Cc1c(Cl)c(=O)oc2cc(O)ccc12
inactive: [1] | [18] | [3] | [4] | [7] | [9] | [10] | [13] | [17] | [15]

CCNc1nc(NC(C)(C)C)nc(OC)n1
not listed: [2] | [5] | [8] | [10] | [12] | [14]
inactive: all other assays above

Cc1ccc(Cl)c(N)c1Cl
not listed: [2] | [6] | [7] | [8] | [12] | [13] | [16] | [19]
inactive: all other assays above

COc1ccc(OC)c(N=Nc2c(O)ccc3ccccc23)c1
active: [1] 30.6 µM | [4] 61.1 µM | [5] 6.11 µM | [10] 43.6 µM | [16] 10.9 µM | [14] 21.7 µM
not listed: [2] | [8] | [9] | [18]
inactive: all other assays above

c1ccc(-c2ccc(C(c3ccccc3)n3ccnc3)cc2)cc1 (stereo unspecified)
inactive: [2] | [3] | [5] | [9] | [11] | [17] | [15]
active: [1] 29.8 µM | [19] 5.96 µM | [7] 9.44 µM | [8] 16.8 µM

SC1CCCCC1
not listed: [2] | [14] | [19]
inactive: all other assays above

CN1CCN(CCCN2c3ccccc3Sc3ccc(C(F)(F)F)cc32)CC1
inactive: [3] | [9] | [10] | [11] | [17]
active: [1] 15 µM | [18] 21.1 µM | [4] 26.6 µM | [7] 26.6 µM | [16] 23.7 µM | [14] 33.5 µM

CCCCCN=C(N)N/N=C/c1c[nH]c2ccc(OC)cc12
inactive: [3] | [13] | [15]
active: [1] 16.8 µM | [18] 16.8 µM | [4] 29.8 µM | [7] 23.7 µM | [8] 16.8 µM | [9] 26.8 µM | [16] 18.8 µM | [17] 11.9 µM | [14] 29.8 µM

CCCCCCCCOC(=O)c1cc(O)c(O)c(O)c1
active: [1] 68.6 µM | [5] 54.5 µM | [19] 30.6 µM | [14] 1.09 µM | [15] 1.54 µM
inactive: [3] | [4] | [9] | [10]

ClC(c1ccccc1)(c1ccccc1)c1ccccc1
not listed: [2] | [3] | [4] | [14] | [19]
inactive: all other assays above
